IL-1B inflam inh – blocks inflammasome-driven IL-1 beta release | hit rate 4.7% among 360,000 | AID 743279 | THP-1 LPS/ATP IL-1B secretion, AlphaLISA, 16 h; active compounds read low | activity change, % at 57.5 µM; in the data active means activity change below about -50%; inconclusive means mostly about -30% to -49%; further: on the % scale 0 is the no-effect control and ±100 the full control effect
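THP-1 cells pretreated 1 hr with compounds (up to 57.5 uM final), then stimulated with LPS (250 ng/mL final) plus ATP (1.25 mM final); secreted IL-1B measured by AlphaLISA after 16 hr, decreased signal indicating inhibition.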
S2 tox – viability counter-screen for ATXN expression inhibitors; S2 cells (HEK-293 line with an ATXN2-luciferase reporter) viability, CellTiter-Fluor protease fluorescence, 24 h; hit rate 0.49% among 400,000; Potency, µM (highest dose often 56.7 µM), usual class: cytotoxic; further: potency means the concentration at half of the fitted maximal effect; nearly all actives have a fitted effect of over 40% in size
Integrin act MD – integrin-mediated muscular dystrophy alleviation activation. alpha7betagal myoblasts, beta-gal FDG fluorescence, 48 h. AID 624291. hit rate 0.064% among 350,000. Potency, µM (highest dose often 38.3 µM), without a hit: top-dose activation, actives largely listed as activators;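 further: potency means the concentration at half of the fitted maximal effect; 100% = response of the positive control SU9516; nearly all actives have a fitted effect of over 60% in size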
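alpha7betagal+/- myoblasts (passage 13, 250/well) treated 48 h at 37C with compounds at 1:260 dilution of DMSO stock. Lysed, then beta-galactosidase activity read as FDG fluorescence (ex 480/em 540) after 30 min, with pre-read for autofluorescence.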
DRD3 antagonist – D3 dopamine receptor (human) antagonism; P35462; D3R cells, DiscoveRx beta-arrestin luminescence, antagonist mode; active compounds read low; max response, negative = inhibition, %; hit rate 2.5% among 360,000; AID 652054; in the data active means max response below about -50%; inconclusive means no clear call, values can overlap the other calls; further: on the % scale 0 is the no-effect control and ±100 the full control effect
Target sequence (P35462 whole entry, looked up): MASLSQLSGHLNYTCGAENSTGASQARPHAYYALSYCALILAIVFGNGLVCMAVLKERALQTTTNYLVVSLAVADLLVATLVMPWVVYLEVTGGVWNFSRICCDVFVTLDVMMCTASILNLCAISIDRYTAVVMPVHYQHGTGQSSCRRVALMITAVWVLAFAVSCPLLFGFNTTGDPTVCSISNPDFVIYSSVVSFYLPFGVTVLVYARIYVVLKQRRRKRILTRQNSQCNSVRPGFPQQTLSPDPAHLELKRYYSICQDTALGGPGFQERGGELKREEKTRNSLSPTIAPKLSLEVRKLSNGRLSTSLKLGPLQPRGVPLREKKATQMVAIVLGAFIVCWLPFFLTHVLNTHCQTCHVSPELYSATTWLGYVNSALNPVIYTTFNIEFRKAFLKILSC
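Cells expressing the human receptor were seeded at 1500 cells/well, incubated overnight at 37 degrees C in 5% CO2, then exposed to library compounds with dopamine controls for 90 minutes at 37 degrees C before luminescent detection.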
D3 ag – activates the human D3 dopamine receptor; D3R DiscoveRx beta-arrestin cells, luminescence, 90 min; hit rate 0.58% among 410,000; max activation, %; P35462; in the data active means max activation above about 30%; further: 0% is about no effect
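Agonist mode: compounds and dopamine controls were applied to plated cells for 90 min at 37 degrees C after an overnight attachment at 1500 cells/well. Luminescent read-out followed 30 - 60 minutes at room temperature with DiscoveRx detection reagent.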
ATXN2 expr inh – reduces ATXN2 reporter expression in HEK-293 cells; HEK-293 ATXN2-luciferase reporter, luminescence, 24 h; Potency, µM (top dose mostly 57 µM), inactives show at the top dose activity change, negative = inhibition, usual class: inhibitors; hit rate 0.72% among 360,000; AID 1745845; further: potency means the concentration at half of the fitted maximal effect; on the % scale 0 is the no-effect control and ±100 the full control effect; nearly all actives have a fitted effect of over 55% in size
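ATXN2-luciferase reporter cells (luciferase flanked by upstream and downstream ATXN2 gene portions) were treated 24 h at 37 °C with compounds at up to 57 uM. SteadyGlo luminescence gave expression; GF-AFC fluorescence gave viability.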
* = called active by the depositor; i = inactive; ? = inconclusive; / = no result shown; [ ] = remark or other dose. Most compounds without a hit are left out; they make up all but 7% or so of the library. Unless noted, the call rests on the fitted dose curve; in most records, active means well fitted curve in the direction sought with a large enough effect; inconclusive means small, poorly fitted or top-dose-only effect, or another doubt; inactive means no such curve, though single readings can be large; an effect the other way counts as inactive or inconclusive.

SMILES	IL-1B inflam inh	S2 tox	Integrin act MD	DRD3 antagonist	D3 ag	ATXN2 expr inh
COc1ccc(CN2CCN(Cc3ccccc3C(F)(F)F)CC2)c(OC)c1	-9.8	i	-55.2%	?	-36.1	-18.1%
Cc1cc(C)c2cc3c(N)c(C(=O)N4CCOCC4)sc3nc2c1	-75.6*	i	14.3%	14.8	0.5	51.1%
COC(=O)c1ccc(-c2ccco2)n1Cc1nc(-c2ccc(OC)c(OC)c2)oc1C	?	i	-47.7%	-12.5	2.0	-14.7%
CCN(CC)CCCN(C(=O)c1ccc(OC)cc1)c1nc(-c2ccc(OC)cc2)cs1	/	i	0.0%	-24.7	-21.4	-21.8%
CCSc1nc(O)c(Cc2ccccc2)c(=O)[nH]1	105.9	i	-7.5%	-4.3	-2.4	7.4%
CC(=O)Nc1ccc2nc(NC(=O)c3ccc([N+](=O)[O-])o3)sc2c1	-61.3*	i	-27.8%	-2.8	-4.8	2.5%
COc1cc(C(C)=O)ccc1OCC(O)CN1CCN(c2c(C)cccc2C)CC1 (stereo not drawn)	-0.6	?	-36.9%	-23.4	-16.2	?
Nc1nonc1OCCN1CCN(c2ccc([N+](=O)[O-])c3cccnc23)CC1	4.4	i	14.4%	-5.3	-8.1	-26.0%
CN(C(=O)COC(=O)c1cc[n+]([O-])cc1)c1ccccc1	33.3	i	-17.7%	23.5	-6.8	3.9%
COc1ccc(C(=O)N2CCCC(C)(C(=O)NS(=O)(=O)C3CC3)C2)cc1 (stereo not drawn)	23.5	i	/	-52.9*	-12.9	-0.2%
CCOC(=O)c1c[nH]c(=S)n(-c2ccccc2)c1=O	52.2	i	15.7%	-11.2	30.2*	6.2%
CCCOc1nc(SCCC)nc2c1cnn2-c1ccccc1	44.6	i	11.2µM*	19.0	2.3	0.0%
Nc1ccc(Cn2ccc3c4c(N)nc(N)nc4ccc32)cc1	-99.2*	/	-53.9%	-13.6	5.0	?
Cc1ccc(CN(C)C(=O)CN2C(=O)NC(c3ccccc3)(c3ccccc3)C2=O)c(C)c1	-62.8*	i	-4.2%	3.4	1.7	?
Cc1cnc(Nc2ccc(F)cc2Cl)nc1-c1c[nH]c(C(=O)N[C@H](CO)c2cccc(Cl)c2)c1	/	/	/	/	/	24.3µM*
CCOc1ccc(Br)cc1S(=O)(=O)N1CCCC1	-21.3	i	32.1%	2.5	0.8	3.0%
CCOC(=O)C1CCN(c2ncnc3c2nnn3Cc2ccccc2Cl)CC1	-3.8	i	-10.7%	-21.2	-2.7	6.5%
COc1ccccc1NC1=NCC(=O)N1Cc1ccccc1	24.8	i	10.3%	-0.1	1.9	5.4%
CC(C)=CCc1c(O)cc2c(=O)c3ccc(O)cc3oc2c1O	13.3	?	-9.2%	9.0	-10.6	22.9%
O=C1/C(=C\c2ccc([N+](=O)[O-])cc2)CCc2ccccc21	?	i	18.5%	?	5.1	0.7%
CCCC(=O)N1CCN(c2ccc(NC(=O)c3cccs3)cc2Cl)CC1	-84.4*	i	12.2%	?	-11.5	-7.1%
COc1cccc(OC)c1Nc1nc(C)nc2c1nnn2Cc1ccccc1Cl	9.5	i	10.1%	18.8	3.7	-13.1%
Cc1cccc(NC(=O)NC(C)CCc2ccccc2)c1 (stereo not drawn)	-56.6*	i	-14.6%	16.3	19.9	41.3%
CC(C)C[C@@H](CO)N(Cc1ccccc1)S(=O)(=O)N(Cc1ccccc1)[C@@H](CO)CC(C)C	-63.4*	?	-39.6%	123.3	-15.5	?
COc1ccc(CNC(=O)c2cccc3c(-c4cccnc4)coc23)cc1OC	-20.4	?	/	8.2	11.2	-18.7%
SMILES	IL-1B inflam inh	S2 tox	Integrin act MD	DRD3 antagonist	D3 ag	ATXN2 expr inh
Cc1cc(C)c2nc(N3CCC(C(=O)N4CCN(c5ncccn5)CC4)CC3)sc2c1	-78.3*	i	9.2%	7.7	-4.6	?
O=C(C(Cc1ccccc1)n1cccc1)N1CCN(c2cccc(Cl)c2)CC1 (stereo not drawn)	-1.6	i	-22.8%	24.1	0.6	-5.2%
CN1CCSc2ccc(C(=O)Nc3cccc(F)c3)cc21	-53.2*	i	6.1%	-0.9	-10.7	69.9%
Nc1nc(N)nc(-c2cc(F)ccc2O)n1	-99.2*	i	27.9%	11.4	-6.0	-22.7%
O=C(NCCS(=O)(=O)c1ccc(C(F)(F)F)cn1)c1ccc(Cl)cc1	/	/	/	/	/	2.3%
Cc1ccc(Nc2nc(CSc3nnc(-c4cccnc4)n3-c3ccccc3C)cs2)cc1	?	i	-10.9%	13.8	1.7	5.5%
Nc1ccc(C=Cc2ccc(N)cc2)cc1	-12.5	i	/	13.4	1.6	-1.6%
CC1CCN(c2ncnc3c2cnn3Cc2ccc(Cl)cc2)CC1	-0.2	i	-13.7%	4.7	2.9	4.9%
O=C(CCNC(=O)N1CC(=O)Nc2ccccc21)NCc1ccccc1Cl	-7.5	i	-13.1%	1.3	-0.7	/
CCCCn1c(-c2ccccc2C)nc2cc3[nH]c(=O)c(C(C)C)nc3cc21	-25.6	?	-7.6%	-63.8*	0.0	-32.4%
CCC[C@@H]1C[C@@]1(CCC)[C@@H](NP(=O)(c1ccccc1)c1ccccc1)c1ccc(C(=O)OC)cc1	-2.7	?	-2.9%	7.8	-6.7	?
CN1C(=O)C(Cl)(Cl)C(=O)c2ccccc21	-91.1*	i	-61.0%	-6.8	2.5	-20.2%[11.3 µM]
CC1=CC(C)(C)N(C(=O)CSc2nnc(C)s2)c2ccc(C)cc21	-62.8*	i	-1.9%	13.6	3.7	-23.9%
CCOc1ccc(C(=O)C(CCC(CN(C)C)C(=O)c2ccc(OCC)cc2)CN(C)C)cc1 (stereo not drawn)	-100.5*	3.16µM*	-60.9%	-84.9*	-13.0	5.62µM*
Cc1ccc2nc(SC(C(=O)Nc3ccc(F)cc3)c3ccccc3)[nH]c2c1 (stereo not drawn)	-51.9*	i	16.1%	-23.8	-16.7	-11.3%
COc1ccc(-c2csc(NC(=O)Cc3ccccc3F)n2)c(OC)c1	-60.5*	i	-14.7%	-10.0	0.2	5.5%
CC(C)(C)c1ccc(OCCC(=O)Nc2ccc(N3CCOCC3)cc2N2CCOCC2)cc1	-51.1*	?	-43.1%	1.5	5.6	-8.0%
O=C(C[C@H]1C[C@H](C(=O)N2CCOCC2)[C@@]2(CCC3CCCC3)c3[nH]c4cc(-c5ccco5)ccc4c3CCN2C1=O)NCCc1ccccn1	-52.0*	/	15.8%	-29.2	-24.3	?
COc1ccc(C(=O)OCC(=O)N2CCCC2=O)c(OC)c1	-28.4	i	-0.6%	-55.5*	1.9	60.6%
CC(=O)c1cnc2nc(SCc3ccc(Cl)cc3)nn2c1C	-16.0	i	-6.6%	-20.2	-22.9	8.0%

From PubChem BioAssay
